# Test results from PubChem BioAssay (Tox21).
# A number with no mark means an inactive call. Results filed as inconclusive are left out. Where a call stands in place of a potency, no number is given. Calls of active or inactive are those of the source. Unless noted, calls follow the shape of the dose curve; as a rule, active = well fitted curve in the direction sought with a large enough effect in the repeat runs; inconclusive = weak or mixed curves; inactive = no such curve, though single readings can be large; an effect the other way counts as inactive or inconclusive.
# Assays:
# [1] = qHTS assay for small molecule agonists of the p53 signaling pathway (AID 651631; calls by dose curve; also: nearly all actives have a fitted effect of over 15% in size; also: potency is read from the fitted curve at half-maximal effect)
# In short: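 Agonist mode screen using a stably integrated beta-lactamase gene under p53 response elements in HCT-116 cells. Compound exposure lasts 16 h at 37 °C; fluorescence intensity is measured following 2 h FRET substrate loading.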
# [2] = qHTS assay for small molecules that induce genotoxicity in human embryonic kidney cells expressing luciferase-tagged ATAD5 (AID 651632); also: nearly all actives have a fitted effect of over 15% in size
# In short: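 Concentration-response screen for ATAD5 upregulation in HEK293T luciferase reporter cells; 16 hr treatment at 37C, then luminescence after 30 min with Amplite at room temperature.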
# [3] = qHTS assay for small molecule agonists of the p53 signaling pathway - cell viability (AID 651633; calls by dose curve; also: nearly all actives have a fitted effect of over 30% in size; also: potency is read from the fitted curve at half-maximal effect)
# In short: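 Viability counter-read: CellTiter-Glo luminescence (30 min, room temperature) in the same p53RE-bla plates. These plates had been exposed to compounds for 16 h at 37 C.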
# [4] = qHTS assay for small molecule disruptors of the mitochondrial membrane potential - cell viability (AID 720634; calls by dose curve;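 also: human HepG2 liver cancer cells; series mostly up to about 83 µM; nearly all actives have a fitted effect of over 20% in size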)
# In short: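 In this qHTS format, HepG2 cells plated overnight were pinned with compound, incubated 1 hr, and assayed for ATP luminescence with CellTiter-Glo after m-MPI dye addition.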
# [5] = qHTS assay to test for compound auto fluorescence at 535 nm (green) in HepG2 cells (AID 720675)
# [6] = qHTS assay to test for compound auto fluorescence at 460 nm (blue) in HEK293 cells (AID 720678)
# In short: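 Intrinsic compound fluorescence is recorded in live HEK293 cultures after overnight incubation at 37C, 5% CO2, using excitation 405 nm and emission 460 nm. Values are referenced to triamterene.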
# [7] = qHTS assay to test for compound auto fluorescence at 535 nm (green) in HEK293 cells (AID 720680)
# [8] = qHTS assay to test for compound auto fluorescence at 460 nm (blue) in HEK293 cell free culture (AID 720681)
# In short: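 Blue fluorescence (Ex 405/Em 460 nm, triamterene-equivalent) was read immediately after pin transfer of compound or DMSO into medium (DMEM, 10% FBS) without cells.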
# [9] = qHTS assay to test for compound auto fluorescence at 535 nm (green) in HEK293 cell free culture (AID 720682)
# In short: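 No cells present: wells hold DMEM supplemented with 10% FBS, into which compound or vehicle is pinned. Green emission is then recorded (485 nm excitation, 535 nm emission) and scaled to fluorescein.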
# [10] = qHTS assay to test for compound auto fluorescence at 590 nm (red) in HEK293 cell free culture (AID 720683)
# In short: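 Red-channel autofluorescence of compounds in culture medium (DMEM, 10% FBS), no cells, measured at 540/590 nm. Rose Bengal sodium is the reference fluorophore for equivalence.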
# [11] = qHTS assay to test for compound auto fluorescence at 590 nm (red) in HepG2 cell free culture (AID 720684)
# In short: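 Cell-free; medium MEM + 10% FBS; compound or DMSO added by pintool; read Ex 540/Em 590 nm; Rose Bengal sodium as red reference fluorophore.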
# [12] = qHTS assay to test for compound auto fluorescence at 460 nm (blue) in HepG2 cell free culture (AID 720685)
# In short: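 Cell-free plates of MEM plus 10% FBS received 23 nL compound or DMSO vehicle; blue-channel (405/460 nm) intensity scored against triamterene as reference fluorophore.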
# [13] = qHTS assay to test for compound auto fluorescence at 535 nm (green) in HepG2 cell free culture (AID 720686)
# [14] = qHTS assay to test for compound auto fluorescence at 460 nm (blue) in HepG2 cells (AID 720687)
# In short: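 Blue-channel autofluorescence (Ex/Em 405/460 nm, triamterene-equivalent) was measured after 1 hr compound exposure at 37 C, 5% CO2. Cells were HepG2, plated overnight at 37 C in MEM plus 10% FBS.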
# [15] = qHTS assay to test for compound auto fluorescence at 590 nm (red) in HepG2 cells (AID 720674)
# In short: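 We screened compounds on adherent HepG2 cells, incubating them for an hour at 37 C in 5% CO2 before reading emission at 590 nm under 540 nm excitation; values reflect equivalence to Rose Bengal sodium fluorescence.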
# [16] = qHTS assay to test for compound auto fluorescence at 590 nm (red) in HEK293 cells (AID 720679)
# In short: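 Red autofluorescence, HEK293 cells: 2,000 cells/well; attach 4-5 hr 37C; add 23 nL cpd or DMSO; incubate o/n 37C 5% CO2; read Ex540/Em590; Rose Bengal sodium reference.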
# [17] = biological target: Glucocorticoid receptor (Homo sapiens) (UniProt P04150); assay: qHTS assay to identify small molecule agonists of the glucocorticoid receptor (GR) signaling pathway (AID 720691; active = well fitted activation curve with a large enough effect in the signal ratio in the repeat runs, not every such curve was filed as active; the % refers to the signal ratio)
# In short: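 Measures GR pathway activation through a GRE-beta-lactamase reporter stably integrated in HeLa cells, with 18 h compound treatment at 37 C and fluorescence detection using a FRET substrate.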
# [18] = biological target: Glucocorticoid receptor (Homo sapiens) (UniProt P04150); assay: qHTS assay to identify small molecule antagonists of the glucocorticoid receptor (GR) signaling pathway (AID 720692; active = well fitted inhibition curve with a large enough effect in the signal ratio in the repeat runs, not every such curve was filed as active; the % refers to the signal ratio)
# In short: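 Tox21 10K library screened in concentration-response for blockade of dexamethasone (5 nM final)-induced GRE-bla reporter activity in HeLa cells; 18 h treatment, fluorescence read.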
# [19] = qHTS assay for small molecule disruptors of the mitochondrial membrane potential (AID 720635)
# In short: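 Mitochondrial membrane potential tracked with Mito-MPS dye, red aggregates (ex 540/em 590 nm) against green monomers (ex 490/em 535 nm). Compound treatment 1 hr at 37C, dye 30 min in HepG2.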
# [20] = qHTS assay for small molecules that induce genotoxicity in human embryonic kidney cells expressing luciferase-tagged ATAD5 - cell viability (AID 651634; calls by dose curve; also: nearly all actives have a fitted effect of over 25% in size; also: potency is read from the fitted curve at half-maximal effect)
# In short: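 15.5 hr compound or vehicle exposure of HEK293T cells expressing luciferase-tagged ATAD5 at 37C; live-cell protease activity is read by fluorescence after 30 min of CellTiter-Fluor.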
# Sequence of Glucocorticoid receptor (Homo sapiens) (P04150 whole entry, looked up): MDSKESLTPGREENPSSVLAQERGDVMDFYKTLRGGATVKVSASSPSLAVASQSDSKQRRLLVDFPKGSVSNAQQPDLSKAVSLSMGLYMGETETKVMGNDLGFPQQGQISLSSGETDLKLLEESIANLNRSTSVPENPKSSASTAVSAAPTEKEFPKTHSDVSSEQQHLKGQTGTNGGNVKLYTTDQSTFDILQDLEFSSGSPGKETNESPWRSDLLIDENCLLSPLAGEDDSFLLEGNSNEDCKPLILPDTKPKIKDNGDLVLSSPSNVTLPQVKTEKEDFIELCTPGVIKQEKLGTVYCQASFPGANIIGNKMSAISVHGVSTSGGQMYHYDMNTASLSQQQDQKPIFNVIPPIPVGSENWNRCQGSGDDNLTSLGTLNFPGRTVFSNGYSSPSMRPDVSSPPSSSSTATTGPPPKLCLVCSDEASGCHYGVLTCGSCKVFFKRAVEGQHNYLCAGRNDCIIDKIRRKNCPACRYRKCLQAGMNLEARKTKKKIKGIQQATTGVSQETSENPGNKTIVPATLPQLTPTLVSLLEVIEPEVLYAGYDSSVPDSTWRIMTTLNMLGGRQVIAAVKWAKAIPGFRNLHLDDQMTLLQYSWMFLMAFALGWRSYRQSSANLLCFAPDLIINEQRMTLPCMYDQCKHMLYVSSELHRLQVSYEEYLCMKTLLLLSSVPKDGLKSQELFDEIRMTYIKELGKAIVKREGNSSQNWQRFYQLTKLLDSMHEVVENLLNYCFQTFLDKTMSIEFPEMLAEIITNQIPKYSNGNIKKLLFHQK
smiles,measurement,setting,value
CC(C)=CCC1C(=O)N(c2ccccc2)N(c2ccccc2)C1=O,Potency,[1],15 µM (active)
same,Potency,[2],inactive
same,Potency,[3],21.1 µM (active)
same,Potency,[4],inactive
same,outcome,[5],inactive
same,Potency,[6],inactive
same,outcome,[7],inactive
same,Potency,[8],inactive
same,outcome,[9],inactive
same,outcome,[10],inactive
same,outcome,[11],inactive
same,Potency,[12],inactive
same,outcome,[13],inactive
same,Potency,[14],inactive
NC1[C@H]2CN(c3nc4c(cc3F)c(=O)c(C(=O)O)cn4-c3ccc(F)cc3F)C[C@@H]12 (stereo partly drawn),Potency,[1],29.8 µM (active)
same,Potency,[3],inactive
same,Potency,[4],inactive
same,outcome,[15],inactive
same,outcome,[5],inactive
same,Potency,[6],inactive
same,outcome,[16],inactive
same,Potency,[8],inactive
same,outcome,[9],inactive
same,outcome,[10],inactive
same,outcome,[11],inactive
same,Potency,[12],inactive
same,outcome,[13],inactive
same,Potency,[14],inactive
same,Potency,[17],inactive
same,Potency,[18],inactive
CC(C)C=O,Potency,[1],inactive
same,Potency,[3],inactive
same,Potency,[4],inactive
same,Potency,[19],inactive
same,outcome,[15],inactive
same,outcome,[5],inactive
same,Potency,[6],inactive
same,outcome,[9],inactive
same,outcome,[10],inactive
same,outcome,[11],inactive
same,Potency,[12],inactive
same,outcome,[13],inactive
same,Potency,[14],inactive
same,Potency,[18],inactive
O=C1NC(=O)c2cc([N+](=O)[O-])ccc21,Potency,[1],inactive
same,Potency,[2],inactive
same,Potency,[3],inactive
same,Potency,[20],inactive
same,Potency,[4],inactive
same,outcome,[5],inactive
same,Potency,[6],inactive
same,outcome,[16],inactive
same,outcome,[7],inactive
same,outcome,[9],inactive
same,outcome,[10],inactive
same,outcome,[11],inactive
same,Potency,[12],inactive
same,outcome,[13],inactive
same,Potency,[14],inactive
same,Potency,[17],inactive
CCCCOc1ccc(OCCCN2CCOCC2)cc1,Potency,[1],inactive
same,Potency,[2],inactive
same,Potency,[3],inactive
same,Potency,[20],inactive
same,Potency,[4],inactive
same,"fluorescence, % of fluorescein control",[5],-0.0009% [at 18.6 µM]
same,"fluorescence, % of triamterene",[6],-0.0611% [at 18.6 µM]
same,"fluorescence, % of fluorescent control",[16],-0.188% [at 18.6 µM]
same,"fluorescence, % of fluorescein",[7],0.0257% [at 18.6 µM]
same,"fluorescence, % of fluorescent control",[8],-0.123% [at 18.6 µM]
same,activity change,[9],0.0858% [at 18.6 µM]
same,"fluorescence, % of fluorescent control",[10],-0.046% [at 18.6 µM]
same,"fluorescence, % of Rose Bengal",[11],0.461% [at 18.6 µM]
same,"fluorescence, % of fluorescent control",[12],-0.102% [at 18.6 µM]
same,"fluorescence, % of fluorescent control",[14],-0.0756% [at 18.6 µM]
Oc1cccc(O)c1O,Potency,[1],inactive
same,Potency,[2],inactive
same,Potency,[3],inactive
same,Potency,[20],inactive
same,Potency,[4],inactive
same,outcome,[15],inactive
same,outcome,[5],inactive
same,Potency,[6],inactive
same,outcome,[7],inactive
same,Potency,[8],inactive
same,outcome,[9],inactive
same,outcome,[10],inactive
same,outcome,[11],inactive
same,Potency,[12],inactive
same,outcome,[13],inactive
same,Potency,[14],inactive
same,Potency,[17],inactive
same,Potency,[18],inactive
CC(=O)Nc1cc(S(=O)(=O)O)cc2cc(S(=O)(=O)O)c(N=Nc3ccccc3)c(O)c12,Potency,[1],inactive
same,Potency,[2],inactive
same,Potency,[3],inactive
same,Potency,[20],30.6 µM (active)
same,outcome,[15],inactive
same,outcome,[5],inactive
same,Potency,[6],inactive
same,outcome,[16],inactive
same,outcome,[7],inactive
same,Potency,[8],inactive
same,outcome,[9],inactive
same,outcome,[10],inactive
same,Potency,[12],inactive
same,outcome,[13],inactive
same,Potency,[14],inactive
C=CC(=O)[O-].C=CC(=O)[O-].[Zn+2],Potency,[1],inactive
same,Potency,[3],inactive
same,Potency,[20],inactive
same,Potency,[4],inactive
same,outcome,[15],inactive
same,outcome,[5],inactive
same,Potency,[6],inactive
same,outcome,[16],inactive
same,Potency,[8],inactive
same,outcome,[9],inactive
same,outcome,[10],inactive
same,outcome,[11],inactive
same,Potency,[12],inactive
same,Potency,[14],inactive
same,Potency,[18],inactive
